# Bioassay records (PubChem)
# JMJD2A Tudor: qHTS Assay for Inhibitors of JMJD2A-Tudor Domain. AlphaScreen JMJD2A-Tudor / H3K4me3 peptide binding. Potency, µM (series often up to 114 µM), for inactives: top-dose activity change, negative = inhibition, most hits filed as inhibitors. 4.4% of 390,000 active; further: on the % scale 0 is the no-effect control and ±100 the full control effect; nearly all actives have a fitted effect of over 50% in size
# PLK1 PBD block: qHTS for Inhibitors of PLK1-PDB (polo-like kinase 1 - polo-box domain): Primary Screen; 2.8% of 360,000 active; AID 720504, 2013; Potency, µM, inactives show max response, negative = inhibition, usual class: inhibitors; Plk1 PBD binding of FITC phosphopeptide, fluorescence polarization; further: series mostly up to about 57 µM; on the % scale 0 is the no-effect control and ±100 the full control effect; nearly all actives have a fitted effect of over 65% in size
# BAZ2B block: qHTS Assay for Inhibitors of BAZ2B; Bromodomain adjacent to zinc finger domain protein 2B (Homo sapiens), Q9UIF8; AlphaScreen BAZ2B-H3K14Ac peptide displacement; Potency, µM (series often up to 114 µM), for inactives: at the highest dose activity change, negative = inhibition, most hits filed as inhibitors; 4.4% of 360,000 active; further: on the % scale 0 is the no-effect control and ±100 the full control effect; nearly all actives have a fitted effect of over 60% in size
#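 Compounds, titrated to a top concentration of 110 uM, were incubated 30 min at room temperature with preformed BAZ2B/acetyl-K14 H3 peptide complex (50 nM each). Proximity signal was measured by AlphaScreen after 20 min with beads.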
# VDR inh: Inhibitors of the vitamin D receptor (VDR): qHTS; Vitamin D3 receptor (Homo sapiens), P11473; VDR-SRC2-3 peptide fluorescence polarization, 2 h; Potency, µM, inactives show max response, negative = inhibition, usual class: inhibitors; 0.93% of 400,000 active; AID 504847, 2011; further: on the % scale 0 is the no-effect control and ±100 the full control effect
#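 Measured by FP: displacement of SRC2-3 coactivator peptide from VDR by library compounds, following a two-hour ambient incubation.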
# HP1b chromo inh: HTS for Inhibitors of HP1-beta Chromodomain Interactions with Methylated Histone Tails | Chromobox protein homolog 1 (Homo sapiens), P83916 | AlphaScreen HP1-beta / biotin-H3K9me3 peptide binding | Potency, µM (top dose mostly 114 µM), for inactives: at the highest dose activity change, negative = inhibition, most hits filed as inhibitors | 0.56% of 390,000 active | AID 540317, 2011; further: nearly all actives have a fitted effect of over 70% in size
# Target sequence (P83916 whole entry, looked up): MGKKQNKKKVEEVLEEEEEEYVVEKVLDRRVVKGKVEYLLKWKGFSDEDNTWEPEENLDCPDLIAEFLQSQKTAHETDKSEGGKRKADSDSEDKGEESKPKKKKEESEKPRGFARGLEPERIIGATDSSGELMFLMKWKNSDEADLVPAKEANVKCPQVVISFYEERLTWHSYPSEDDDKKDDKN
#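 HP1-beta protein (50 nM final) preincubated 30 min at room temperature with biotinylated H3(1-18)K9me3 peptide (50 nM) in PBS pH 7.4, 0.01% Tween-20, then compound added for 30 min. AlphaScreen streptavidin donor/nickel chelate acceptor beads (10 ug/mL final), 30 min dark, luminescence read.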
# G9a block: qHTS Assay for Inhibitors of Histone Lysine Methyltransferase G9a; Histone-lysine N-methyltransferase EHMT2 (Homo sapiens), Q96KQ7; 8.8% of 350,000 active; G9a H3K9 monomethylation, AlphaScreen, 2 h; Potency, µM (doses to about 102 µM), for inactives: at the top dose activity, negative = inhibition, actives largely listed as inhibitors; further: on the % scale 0 is the no-effect control and ±100 the full control effect; nearly all actives have a fitted effect of over 75% in size
# Target sequence (Q96KQ7 913-1193 limits assumed): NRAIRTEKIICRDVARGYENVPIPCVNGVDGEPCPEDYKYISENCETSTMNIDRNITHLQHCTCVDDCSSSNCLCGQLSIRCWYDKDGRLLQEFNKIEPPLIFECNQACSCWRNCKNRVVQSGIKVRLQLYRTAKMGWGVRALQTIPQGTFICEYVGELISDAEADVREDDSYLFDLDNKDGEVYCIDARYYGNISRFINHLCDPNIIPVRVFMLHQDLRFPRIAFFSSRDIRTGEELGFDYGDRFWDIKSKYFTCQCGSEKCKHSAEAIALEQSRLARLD
#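 Methyltransferase reactions run at room temperature for 2 h (20 nM enzyme, 500 nM biotin-H3K9 peptide, 20 uM SAM) after a 15 min compound preincubation; product detected by AlphaScreen beads and anti-H3K9me1 antibody.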
# Active calls of the source: *; ? = inconclusive; . = not tested or not shown; ! = not confirmed by another sample; [ ] = another dose, or the depositor's remark. Sampled rows, rich in hits. Any-hit rate of the full collection: about 11%. The call rests on the fitted dose curve; in most records, active means well fitted curve in the direction sought with a large enough effect; inconclusive means small, poorly fitted or top-dose-only effect, or another doubt; inactive means no such curve, though single readings can be large; an effect the other way counts as inactive or inconclusive. Potency means the concentration at half of the fitted maximal effect.
SMILES,JMJD2A Tudor,PLK1 PBD block,BAZ2B block,VDR inh,HP1b chromo inh,G9a block
COc1ccc(-n2cc(-c3ccccc3)c3c(NC4CCCC4)ncnc32)cc1,?,.,?,10.7%,11.5%,-43.7%[59 µM]
N[C@H](CS)C(=O)O,.,.,.,?,.,-0.5%[59 µM]
C=C(C)C(=O)Nc1cccc(C2=NOC3(C2)C[C@@H](C(N)=O)N(C(=O)CC(c2ccccc2)c2ccccc2)C3)c1 (stereo partly specified),20µM*,?,12.6µM*,13.6%,20µM*,?
Cc1ccc(OCCCN2C(=O)C(=O)c3cc(C)ccc32)cc1,-8.9%,-21.3%,-19.3%,?,?,-3.5%
Cc1nn(C)c(C(=O)NN)c1Cl,-18.6%,-6.6%,-14.5%,7.0%,3.7%,6.3%
COc1ccc2c(c1)-c1nc(NC(=O)c3cccs3)sc1CC2,-21.5%,0.0%,-10.8%,2.8%,30.9%,?
Cc1ccc(C(=O)N/C(=C\c2ccco2)C(=O)NCCN2CCOCC2)cc1,-12.7%,-4.8%,0.8%,0.6%,-0.9%,5.7%
Cn1sc(NC(=O)c2ccccc2Cl)nc1=O,-14.6%,29.9µM*,-1.1%,?,-11.9%,?
Cc1ccc(C(=O)C2=C(O)C(=O)N(Cc3cccnc3)C2c2cccc(Oc3ccccc3)c2)o1 (stereo unspecified),-29.9%,-11.8%,.,?,12.6%,.
CCOc1ccc2c(ccc(/C=C/c3cc(C)c4cccnc4c3O)[n+]2C)c1,10µM*,-2.5%,.,10.1%,?,.
CN(CC(=O)Nc1ccc(N2CCOCC2)cc1)C(=O)c1cccc(Cl)c1Cl,-11.7%,-3.0%,-29.4%,-0.6%,21.4%,?
O=C(NCc1ccco1)c1sc(=S)n2c1[nH]c(=O)c1ccccc12,50.1µM*,26.7µM*,?,?,?,22.4µM*
O=C(CN1C(=O)C(=O)N(Cc2ccco2)C1=O)c1c[nH]c2ccccc12,-20.9%,26.7µM*,-11.9%,-19.9%,17.5%,50.1µM*
CCC(Sc1nc(C)cc(=O)[nH]1)C(=O)Nc1nc2c(s1)CCCC2 (stereo unspecified),-17.9%,-11.9%,?,-5.0%,21.2%,44.7µM*
Cc1c(Cc2ccccc2)c(=O)oc2cc(O)ccc12,-2.2%[11.4 µM],-7.5%,1.5%,8.4%,30.8%,7.7%
COc1ccccc1N1CCN(C2CCN(C(=O)COc3cccc(C)c3)CC2)CC1,5.62µM*,-7.8%,79.4µM*,-12.5%,?,8.91µM*
CCN(Cc1ccccc1)C(=O)CSc1nc(C)cc(C)c1C#N,?,21.2µM*,4.5%,?,9.0%,17.5%
COCc1cc(CN2CCN(C)CC2)c(O)c2ncccc12,7.94µM*,0.1%,1.12µM*,-9.2%,21.4%,-125.7%
S=C(c1cn(Cc2ccc(Br)cc2)c2ccccc12)N1CCOCC1,25.1µM*,29.9µM*,?,?,?,?
COc1ccc(CCNC(=O)C2CCN(C(=O)c3ccc(C(C)(C)C)cc3)CC2)cc1,-12.6%,4.7%,-12.9%,5.9%,45.6%,18.9%
COc1cccc(OC)c1OCC(C)CNCC1CCCO1 (stereo unspecified),3.55µM*,-6.5%,?,2.5%,70.8µM*,?
CCOC(=O)C1CCCN(C2CC(=O)N(c3cccc(C(F)(F)F)c3)C2=O)C1 (stereo unspecified),56.2µM*,-8.1%,-31.3%,-14.2%,46.0%,?
COc1ccc(C(=O)/C=C/c2cn(CC(O)CN(CC(C)C)CC(C)C)c3ccccc23)cc1OC (stereo unspecified),-34.2%,.,-17.7%,-0.8%,29.1%,-5.2%[59 µM]
O=C(Nc1nc2c(s1)CN(Cc1ccccc1)CC2)c1c(F)cccc1F,50.1µM*,21.2µM*,.,11.7%,-8.1%,8.91µM*
Cc1ccccc1NC(=O)CCn1cnc2onc(-c3ccc(F)cc3)c2c1=O,-15.5%,.,8.1%[57.1 µM],-0.1%,33.5%,-23.2%[59 µM]
SMILES,JMJD2A Tudor,PLK1 PBD block,BAZ2B block,VDR inh,HP1b chromo inh,G9a block
O=S(=O)(Nc1cccc2cccnc12)c1ccccc1Br,-11.0%,.,.,1.3%,31.9%,.
O=C(NCc1ccco1)c1cccc2c1C(=O)c1ccc(/C=C/c3ccccc3)cc1S2(=O)=O,39.8µM*,?,.,?,?,.
Cc1ccc(-c2cnc(N)n2C)cc1C,-31.5%,?,-2.9%,8.3%,2.9%,?
Cc1ccc2nsnc2c1NC(=O)COc1ccccc1F,-2.7%,-3.4%,-19.4%,2.8%,30.0%,56.2µM*
CCOCCCN(C)C1CCN(C(=O)c2oc3ccccc3c2NC(=O)c2cccc([N+](=O)[O-])c2)CC1,-30.5%,-8.6%,-16.7%,-9.3%,19.9%,.
CCOc1ccc(C2C(C(=O)c3ccc(C)o3)=C(O)C(=O)N2Cc2cccnc2)cc1 (stereo unspecified),89.1µM*,-20.4%,-27.1%,-1.4%,.,39.8µM*
Cc1ccc(N/N=C2\CC(=O)c3ccccc32)cc1Cl,.,.,11.2µM*,.,.,.
O=C(COC(=O)/C=C/c1ccco1)Nc1ccccc1,-22.8%,-2.2%,?,-4.1%,-1.7%,56.2µM*
O=C(CNC(=O)c1ccc2ccccc2c1)OC(C(=O)Nc1cc(C(F)(F)F)ccc1Cl)c1ccccc1 (stereo unspecified),-17.8%,.,.,.,.,.
CCCCN(C(=O)c1cc(-c2ccncc2)nc2ccccc12)c1c(N)n(CC(C)C)c(=O)[nH]c1=O,-14.5%,-4.7%,.,5.2%,30.6%,.
COc1cc(C=NNC(=O)c2ccc(NS(=O)(=O)c3cccs3)cc2)cc(Br)c1O,-8.3%,-3.5%,.,-0.5%,6.9%[57 µM],.
Cc1ccc(CNC(=O)c2sc3nc4n(c(=O)c3c2C)CCCCC4)cc1,-13.8%,.,-33.4%,-5.0%,48.3%,?
COc1ccccc1N1CC(C(=O)Nc2nnc(SCc3cccnc3)s2)CC1=O (stereo unspecified),-15.2%,-11.4%,-2.6%,-1.6%,36.8%,.
O=C1c2cccc3c([N+](=O)[O-])ccc(c23)C(=O)N1O,?,?,50.1µM*,-1.3%,14.2%,?
